In the supplement of paper PMC10849652:
Of roughly 7,900 targets only a part is listed; those with a hit were picked by preference. About 0.6% of all pairs of compound and target were hits.

Assays:
Experiment in all cases: log2 fold change, soluble protein after heating vs DMSO (PISA); higher = thermal stabilisation; K562 cells, 10 uM, 30 min; active = over 0.2 and 3.5 SD of the protein, either way, in both replicates (recomputed)
[1] = compound: C1=CC=C(C=C1)[C@H](COC2=CC3=C(C=C2)NC(=O)N3)NC(=O)C4=CC=CN(C4=O)CC5=CC(=C(C=C5)F)F
Outline: (§1)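 K562 cells (2×10^6 cells/mL) were treated with 10 μM compound for 30 min, and aliquots were heated for 3 min over 48°C-58°C. Pooled aliquots were extracted in PBS with 0.5% NP-40 at 4°C, and the supernatant after 21,000xg for 90 min was measured by TMTpro 16plex LC-MS/MS with channel sums equalised. Reported thermal stability, relative to control samples and from duplicates, is a log2 fold change.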

[2] = compound: CC1=C(SC2=C1C(=N[C@H](C3=NN=C(N32)C)CC(=O)N)C4=CC=C(C=C4)Cl)C
Outline: as §1

[3] = compound: CC1=C2C(=CC=C1)N=C(N(C2=O)C3=CC=CC=C3C)CN4C=NC5=C(N=CN=C54)N
Outline: as §1

[4] = compound: Cc1sc2c(c1C)C(c1ccc(Cl)cc1)=N[C@@H](CC(=O)OC(C)(C)C)c1nnc(C)n1-2
Outline: as §1

[5] = compound: c1ccc([C@@H]2C[C@H]2NC2CCNCC2)cc1
Outline: as §1

Measured: log2 fold change

DDX39A (UniProt O00148)
Sequence of UniProt O00148 (O00148 whole entry, looked up): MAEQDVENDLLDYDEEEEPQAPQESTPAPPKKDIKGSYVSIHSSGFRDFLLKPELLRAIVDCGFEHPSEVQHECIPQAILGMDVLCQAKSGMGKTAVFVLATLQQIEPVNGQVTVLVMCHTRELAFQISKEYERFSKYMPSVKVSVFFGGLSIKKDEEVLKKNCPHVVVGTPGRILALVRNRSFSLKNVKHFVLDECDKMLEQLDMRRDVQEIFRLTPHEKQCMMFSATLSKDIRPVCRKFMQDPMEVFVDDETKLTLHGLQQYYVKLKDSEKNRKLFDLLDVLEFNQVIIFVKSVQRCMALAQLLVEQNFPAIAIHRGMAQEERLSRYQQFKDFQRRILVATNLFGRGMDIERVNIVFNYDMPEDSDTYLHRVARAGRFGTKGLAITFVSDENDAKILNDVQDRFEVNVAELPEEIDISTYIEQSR
inactive: [1] -0.174 | [2] 0.063 | [3] 0.025 | [4] 0.015 | [5] -0.01

DMXL1 (UniProt Q9Y485)
inactive: [1] -0.017 | [2] 0.003 | [3] 0.071 | [4] -0.016 | [5] -0.05

CUX1 isoform 2 (UniProt Q13948)
Sequence of UniProt Q13948 (Q13948 whole entry, looked up): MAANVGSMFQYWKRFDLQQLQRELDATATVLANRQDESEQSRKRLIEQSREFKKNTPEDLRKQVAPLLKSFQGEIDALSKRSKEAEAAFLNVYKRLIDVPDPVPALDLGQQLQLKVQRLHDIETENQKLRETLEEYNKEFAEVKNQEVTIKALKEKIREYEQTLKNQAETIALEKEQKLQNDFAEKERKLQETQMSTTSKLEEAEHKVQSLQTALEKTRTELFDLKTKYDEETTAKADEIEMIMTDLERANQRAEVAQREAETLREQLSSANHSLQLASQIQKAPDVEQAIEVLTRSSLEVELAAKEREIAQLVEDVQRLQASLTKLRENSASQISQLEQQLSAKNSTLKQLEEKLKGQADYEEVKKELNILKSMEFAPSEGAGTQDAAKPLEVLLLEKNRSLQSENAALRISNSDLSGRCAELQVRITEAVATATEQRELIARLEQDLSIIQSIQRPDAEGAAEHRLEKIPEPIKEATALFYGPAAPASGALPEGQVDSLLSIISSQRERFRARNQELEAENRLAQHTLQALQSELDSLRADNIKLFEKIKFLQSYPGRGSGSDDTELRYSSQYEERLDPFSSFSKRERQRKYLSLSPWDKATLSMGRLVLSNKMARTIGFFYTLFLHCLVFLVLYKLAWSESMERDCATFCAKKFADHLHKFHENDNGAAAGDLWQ
inactive: [1] -0.067 | [2] 0.013 | [3] 0 | [4] 0 | [5] 0.023

ETNK1 (UniProt Q9HBU6)
Sequence of UniProt Q9HBU6 (Q9HBU6 whole entry, looked up): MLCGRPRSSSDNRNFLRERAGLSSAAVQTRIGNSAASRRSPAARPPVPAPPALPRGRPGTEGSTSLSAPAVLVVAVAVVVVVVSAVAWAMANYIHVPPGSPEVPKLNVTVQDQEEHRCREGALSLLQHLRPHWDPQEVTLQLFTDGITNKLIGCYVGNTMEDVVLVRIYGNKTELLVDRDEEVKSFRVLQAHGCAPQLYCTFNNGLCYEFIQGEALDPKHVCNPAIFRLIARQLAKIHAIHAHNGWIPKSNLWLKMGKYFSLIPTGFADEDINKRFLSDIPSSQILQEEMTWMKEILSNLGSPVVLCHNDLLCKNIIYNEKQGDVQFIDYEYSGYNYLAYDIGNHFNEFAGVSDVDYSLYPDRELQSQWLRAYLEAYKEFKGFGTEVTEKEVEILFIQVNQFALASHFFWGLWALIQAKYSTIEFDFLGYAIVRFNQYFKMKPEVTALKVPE
inactive: [1] 0 | [2] 0.044 | [3] 0.071 | [4] -0.092 | [5] 0.022

DDOST (UniProt P39656)
Sequence of UniProt P39656 (P39656 whole entry, looked up): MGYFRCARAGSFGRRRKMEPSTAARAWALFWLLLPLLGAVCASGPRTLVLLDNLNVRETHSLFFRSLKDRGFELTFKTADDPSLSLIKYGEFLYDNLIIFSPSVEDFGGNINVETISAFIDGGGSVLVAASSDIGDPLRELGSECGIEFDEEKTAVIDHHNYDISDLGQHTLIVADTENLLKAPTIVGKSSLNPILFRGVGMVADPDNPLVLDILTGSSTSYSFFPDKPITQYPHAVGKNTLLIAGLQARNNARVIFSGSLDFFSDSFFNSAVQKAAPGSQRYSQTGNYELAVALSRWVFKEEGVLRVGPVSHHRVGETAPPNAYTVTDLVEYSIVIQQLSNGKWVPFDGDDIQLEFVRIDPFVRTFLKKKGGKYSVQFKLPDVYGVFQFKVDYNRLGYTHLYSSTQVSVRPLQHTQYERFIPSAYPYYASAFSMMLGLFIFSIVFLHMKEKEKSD
inactive: [1] 0.018 | [2] -0.009 | [3] -0.078 | [4] -0.022 | [5] 0

DTWD2 (UniProt Q8NBA8)
Sequence of UniProt Q8NBA8 (Q8NBA8 whole entry, looked up): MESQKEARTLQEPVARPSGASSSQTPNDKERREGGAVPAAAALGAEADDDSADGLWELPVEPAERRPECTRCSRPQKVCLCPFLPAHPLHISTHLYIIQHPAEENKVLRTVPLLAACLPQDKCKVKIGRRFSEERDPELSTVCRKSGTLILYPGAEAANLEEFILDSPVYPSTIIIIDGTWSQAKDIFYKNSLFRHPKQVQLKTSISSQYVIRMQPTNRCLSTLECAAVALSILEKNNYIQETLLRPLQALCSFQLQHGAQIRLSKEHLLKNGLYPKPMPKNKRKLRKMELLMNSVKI
inactive: [1] -0.011 | [2] 0.125 | [3] 0.064 | [4] 0.043 | [5] -0.036

EXOC7 (UniProt Q9UPT5)
Sequence of UniProt Q9UPT5 (Q9UPT5 whole entry, looked up): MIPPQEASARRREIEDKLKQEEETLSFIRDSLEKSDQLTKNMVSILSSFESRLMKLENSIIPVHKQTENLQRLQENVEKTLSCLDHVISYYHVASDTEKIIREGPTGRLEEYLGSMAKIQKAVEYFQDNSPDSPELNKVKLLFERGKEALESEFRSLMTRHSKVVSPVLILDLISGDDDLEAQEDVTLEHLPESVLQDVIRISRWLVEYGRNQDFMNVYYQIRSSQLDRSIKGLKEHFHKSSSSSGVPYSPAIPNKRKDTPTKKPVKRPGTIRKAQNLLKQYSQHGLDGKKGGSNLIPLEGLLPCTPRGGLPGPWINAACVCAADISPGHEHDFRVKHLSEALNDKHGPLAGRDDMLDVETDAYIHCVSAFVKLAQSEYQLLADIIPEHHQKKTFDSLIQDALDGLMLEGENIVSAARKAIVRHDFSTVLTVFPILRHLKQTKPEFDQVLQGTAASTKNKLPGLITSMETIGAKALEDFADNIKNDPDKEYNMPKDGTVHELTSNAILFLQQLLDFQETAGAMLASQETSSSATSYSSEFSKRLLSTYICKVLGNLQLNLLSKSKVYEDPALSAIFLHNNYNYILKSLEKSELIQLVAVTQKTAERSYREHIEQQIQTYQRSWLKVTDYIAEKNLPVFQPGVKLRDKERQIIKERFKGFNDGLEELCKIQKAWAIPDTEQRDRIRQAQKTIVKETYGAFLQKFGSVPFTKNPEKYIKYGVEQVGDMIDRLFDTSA
inactive: [1] -0.063 | [2] -0.001 | [3] 0.035 | [4] 0.07 | [5] -0.014

DMAC1 (UniProt Q96GE9)
Sequence of UniProt Q96GE9 (Q96GE9 whole entry, looked up): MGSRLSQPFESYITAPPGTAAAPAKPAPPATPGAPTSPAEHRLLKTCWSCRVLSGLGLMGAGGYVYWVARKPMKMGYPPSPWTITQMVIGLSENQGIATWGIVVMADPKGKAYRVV
inactive: [1] 0.058 | [2] -0.041 | [3] 0.05 | [4] -0.085 | [5] 0.023

CTSH (UniProt P09668)
Sequence of UniProt P09668 (P09668 whole entry, looked up): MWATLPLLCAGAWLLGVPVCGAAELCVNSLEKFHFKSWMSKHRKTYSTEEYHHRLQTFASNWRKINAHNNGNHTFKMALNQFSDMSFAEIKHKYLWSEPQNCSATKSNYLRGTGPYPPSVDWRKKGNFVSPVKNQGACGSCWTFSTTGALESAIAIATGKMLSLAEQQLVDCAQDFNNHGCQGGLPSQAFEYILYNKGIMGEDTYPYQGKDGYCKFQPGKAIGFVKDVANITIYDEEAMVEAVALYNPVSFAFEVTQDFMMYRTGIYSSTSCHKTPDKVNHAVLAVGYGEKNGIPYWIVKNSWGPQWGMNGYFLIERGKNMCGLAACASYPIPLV
inactive: [1] 0 | [2] -0.046 | [3] -0.038 | [4] -0.035 | [5] 0.055
